# Measured values as given in PubChem BioAssay (NCI).
# The panel holds about 79,000 compounds, 15% with a hit somewhere; the sample as a whole holds those more often. Unmarked numbers belong to inactive results. Calls of active or inactive are those of the source. No stated cut-off is given here; in the data, active means growth inhibition above about 70%; inactive means the rest.
# Experiments:
# [1] = NCI Yeast Anticancer Drug Screen. Data for the rad50 strain (AID 155);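 further: 0% = growth of vehicle-only cultures of the same strain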; settings: S. cerevisiae rad50 strain growth inhibition, hits give high values
# Outline: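 Compounds were tested on a yeast strain with an engineered DNA damage repair alteration; the reported value is growth inhibition normalised to vehicle treatment.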
# [2] = NCI Yeast Anticancer Drug Screen. Data for the mec2-1 strain (AID 157); settings: S. cerevisiae mec2-1 strain, hits give high values
# Outline: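 Each compound was tested on mec2-1 yeast, a strain altered in DNA damage repair or cell cycle control. Growth inhibition is reported relative to vehicle.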
# [3] = NCI Yeast Anticancer Drug Screen. Data for the sgs1 mgt1 strain (AID 161);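 further: 0% = growth of cultures given vehicle only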; settings: S. cerevisiae sgs1 mgt1 strain, hits give high values
# Outline: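 Read-out: growth inhibition vs vehicle controls. Cells: mutant yeast strain deficient in DNA damage repair.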
# [4] = NCI Yeast Anticancer Drug Screen. Data for the cln2 rad14 strain (AID 165);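 further: 0% = growth equal to vehicle treated cultures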; settings: S. cerevisiae cln2 rad14 strain, hits give high values
# Outline: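 Test compounds were added to cln2 rad14 yeast cultures; inhibition of growth was then determined by comparison with vehicle treatment.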
# [5] = NCI Yeast Anticancer Drug Screen. Data for the bub3 strain (AID 167); settings: S. cerevisiae bub3 mutant strain, hits give high values
# Outline: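 Growth of a checkpoint-deficient yeast mutant is measured after compound exposure. Values represent inhibition relative to vehicle.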
# [6] = NCI Yeast Anticancer Drug Screen. Data for the mlh1 rad18 strain (AID 175); settings: S. cerevisiae mlh1 rad18 strain growth inhibition, hits give high values
# Outline: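 Inhibition values reflect reduced growth of mutant yeast versus vehicle-treated controls following compound exposure; the mutations affect DNA damage repair.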
# [7] = at 5.0 µM (retest, dose inferred, filed as 0.5)
# [8] = at 50.0 µM (retest, dose inferred, filed as 5.0)
SMILES,"growth inhibition [1, 7]","growth inhibition [1, 8]",growth inhibition ([1]; at 50.0 µM),"growth inhibition [2, 7]","growth inhibition [2, 8]",growth inhibition ([2]; at 50.0 µM),"growth inhibition [3, 7]","growth inhibition [3, 8]",growth inhibition ([3]; at 50.0 µM),"growth inhibition [4, 7]","growth inhibition [4, 8]",growth inhibition ([4]; at 50.0 µM),"growth inhibition [5, 7]","growth inhibition [5, 8]",growth inhibition ([5]; at 50.0 µM),"growth inhibition [6, 7]","growth inhibition [6, 8]",growth inhibition ([6]; at 50.0 µM)
ClCCN1CCOCC1,95% (active),97% (active),98% (active),94% (active),99% (active),98.8% (active),89% (active),98% (active),98.3% (active),71% (active),98% (active),95.8% (active),34%,98% (active),98.1% (active),91% (active),98% (active),98.8% (active)
C1=C[N-]c2c3c(ccc2=C1)=CC=C[N-]3.C1=C[N-]c2c3c(ccc2=C1)=CC=C[N-]3.F[P-](F)(F)(F)(F)F.[Cu+2],56%,98% (active),99.3% (active),52%,99% (active),99.5% (active),47%,99% (active),99.5% (active),51%,98% (active),98.8% (active),48%,99% (active),99.2% (active),53%,99% (active),99.1% (active)
Nc1cc2[nH]cnc2c([Se])n1,-155%,-6%,56%,-39%,-11%,62.9%,-54%,19%,48%,-60%,-33%,7.45%,-75%,21%,57.5%,-141%,-29%,83.8% (active)
CCOP(=S)(OCC)SSSP(=S)(OCC)OCC,6%,71% (active),1.6%,5%,62%,57.8%,7%,78% (active),15.7%,5%,20%,65.8%,2%,84% (active),70% (active),4%,49%,33.9%
Cc1cc[n+](C2=C(Nc3c(C)cccc3C)C(=O)c3ccccc3C2=O)cc1,44%,88% (active),89.7% (active),5%,61%,73.2% (active),-6%,67%,68.1%,-7%,54%,15.2%,6%,66%,48.4%,-1%,51%,71.2% (active)
S=c1sc(-c2ccccc2)c[se]1,-1%,42%,67%,2%,28%,21.6%,-2%,34%,46.4%,-1%,13%,88.5% (active),-1%,17%,35.1%,-5%,41%,32.9%
N#CC(C#N)=NNc1cccc(Cl)c1Cl,43%,73% (active),90.8% (active),48%,75% (active),92.7% (active),31%,100% (active),93.2% (active),71% (active),100% (active),90.7% (active),25%,100% (active),91.8% (active),41%,66%,90.2% (active)
CC(=O)C(CN(C)Cc1ccccc1)C(c1ccccc1)c1c(O)c2ccccc2oc1=O (centres undefined),26%,26%,68.5%,1%,1%,56.2%,24%,24%,71.7% (active),-9%,-9%,47.5%,-1%,-1%,70.7% (active),11%,11%,76.5% (active)
